# The supplement of paper PMC3334620
# The full ranking holds about 33,000 sequences; the median of “E-score (-0.5 to 0.5)” is about -0.017, and the highest 2% start at about 0.3. For the sample, the highest values were picked, then their nearest neighbours and some sequences at random.
# Molecular target: T1, Sut1 (UniProt P53032)
# T1 sequence: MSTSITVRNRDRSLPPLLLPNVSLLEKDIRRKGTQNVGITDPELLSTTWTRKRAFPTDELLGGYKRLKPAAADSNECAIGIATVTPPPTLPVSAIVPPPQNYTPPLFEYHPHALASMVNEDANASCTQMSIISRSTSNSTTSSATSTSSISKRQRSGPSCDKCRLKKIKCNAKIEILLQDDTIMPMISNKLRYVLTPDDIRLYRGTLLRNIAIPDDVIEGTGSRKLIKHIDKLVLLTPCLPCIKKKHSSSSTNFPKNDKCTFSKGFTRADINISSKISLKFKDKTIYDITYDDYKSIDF
# Test: PBM E-score (8-mer binding enrichment) (E-score (-0.5 to 0.5)); higher = stronger / more preferred TF binding
# Conditions: protein concentration: 200 nM; construct: GST-full length
# Procedure: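 Universal 'all 10-mer' protein binding microarrays (Agilent AMADID 015681) probed with GST-tagged S. cerevisiae TFs (full-length or DBD) made by in vitro transcription/translation (PURExpress), about 100-200 nM. Bound TF was detected with fluorescent anti-GST. Each ungapped 8-mer (which stands for itself and its reverse complement) is scored by the PBM enrichment score (E-score), a modified Wilcoxon-Mann-Whitney statistic from -0.5 to +0.5, computed with the Universal PBM Analysis Suite. Scale: above 0.35 generally sequence-specific binding.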
row,Sequence,PBM E-score
1,CGACTTAC,-0.0195
2,CCTCCGAC,0.0212
3,CTTCGGCC,-0.00176
4,GAATATAA,0.153
5,AGCGGAAT,0.0494
6,ACTATAAA,0.321
7,AGGATCGG,-0.00265
8,CTCGCCAG,-0.204
9,CCCGATTC,0.0897
10,ATCCTAAG,-0.175
11,TCCCTAGA,-0.00999
12,CCGGAGTC,0.484
13,CAGAGAAC,-0.299
14,TATATAGA,0.278
15,CACGGACA,0.153
16,TCTGGTAA,-0.0251
17,ATATTCAG,0.04
18,CTACACCC,-0.286
19,GTCCGTTA,0.376
20,TCCGGGAA,0.356
21,CTATTTAA,0.188
22,AGGGGCGG,-0.158

row,Sequence,PBM E-score
1,AGCCTCAG,-0.139
2,AATTGAAC,0.0105
3,TCTCCGCA,0.225
4,AACCCTAC,-0.287
5,AGCCGTGA,-0.0248
6,CCAAGTTC,-0.107
7,GCCGGAGA,0.316
8,AAACCGGT,-0.0411
9,CTGTGCAC,-0.277
10,TCCGGAGA,0.409
11,CATTCTGA,0.00217
12,AAACCCCG,0.441
13,GAAAGGGC,0.00203
14,AAGAGACC,-0.0189
15,CGTTGCAG,-0.136
16,TCCGTCCA,0.316
17,CAACGGAC,0.291
18,GTCGCGCA,0.0446
19,AATTTCCG,0.257
20,CGGACTCA,0.429
21,AACCTTTG,0.0541
22,AAAATTAG,0.155

row,Sequence,PBM E-score
1,CCTGATTC,-0.00501
2,AGCTAGGC,-0.232
3,CCCTCCGA,0.0492
4,AAAACTGG,0.149
5,GGAGTTTA,0.396
6,CTGCCAAA,-0.0297
7,CCTTCGAC,-0.232
8,AATATAAA,0.315
9,CACCCCGG,0.0471
10,GAGTCGGA,0.324
11,CCGGAAAG,0.276
12,AATCGGAG,0.396
13,GCAGTAAC,-0.144
14,AGCGGACC,0.00064
15,AATAATAT,0.346
16,ATTAATTG,0.187
17,GTACCGCA,0.102
18,TTATACAA,0.326
19,ATTGAGTG,0.0241
20,ACCGGACA,0.234
21,AGTCCGAT,0.486
22,CTTGAAAA,0.0874

row,Sequence,PBM E-score
1,GAAACTCA,0.0707
2,AAAAATTC,0.235
3,AGCGCCCT,-0.128
4,ATGGTCGG,0.0544
5,GTTAGTCA,-0.0461
6,AAGGTCCT,-0.239
7,CATAACAA,0.179
8,AATAAGTC,0.0835
9,AAACCGGA,0.309
10,CTCCCTCC,-0.2
11,CTACGGAG,0.381
12,CTTCTTCA,-0.102
13,ACCCCCGG,-0.0829
14,ATATATAT,0.302
15,CGGAAATA,0.337
16,ACACCCTA,-0.127
17,CGCTGTGA,-0.225
18,AGCCGGTG,0.00841
19,CCTCGACA,-0.288
20,CTATCCAA,0.057
21,GGGACTAA,-0.0778
22,GTTCCCTA,-0.238

row,Sequence,PBM E-score
1,AAAACTCC,0.356
2,ATTAACAA,0.199
3,ACCCCCGA,-0.118
4,AGCAGTAA,0.0389
5,ATAATTAA,0.314
6,GCCTTAAA,0.0657
7,ATTCCGGC,0.177
8,AATGTGCT,0.0947
9,CCCAAAGC,-0.0681
10,AATCGCCA,-0.0545
11,TGGAGAAA,-0.00929
12,GCCGTTAA,0.092
13,CGCCATTA,0.0246
14,TGTTTTAA,0.253
15,AATCCATA,0.108
16,AGCTGGCA,-0.241
17,CGAGTTCA,-0.149
18,CGGAAAGA,0.312
19,AATCCGGG,0.103
20,ACAGCAAA,0.127
21,AACTTATG,0.0687
